In all, about 98,000 compounds went through this assay and about 4,900 (5%) were called active. This is one part of a sample in which actives are shown more often than they occur. A number with no mark means an inactive call. No stated cut-off is given here; in the data, active means inhibition above about 30%; inactive means the rest.
Assay: yeast control strain growth suppression – counter-screen for post-Golgi transport modulator project, primary screen (AID 738)
Settings: efflux-deficient yeast background strain, growth absorbance A615, 16 h; at 10 µM; active compounds read high

Structure (SMILES) | inhibition
CC(CC(=O)Nc1cc(C(F)(F)F)ccc1Cl)c1ccccc1 (stereo not drawn) | 16%
O=C(Nc1ccccc1C(F)(F)F)c1cc(-c2ccc(O)cc2)on1 | 2.42%
COc1cccc2c1OCC(C(=O)NCc1ccc(Cl)cc1Cl)=C2 | 9.54%
CCCOc1ccc2c3c(c(=O)oc2c1OCCC)CCC3 | 36.1% (active)
O=C(CC12CC3CC(CC(C3)C1)C2)Nc1ccc2c(c1)COC2=O | 42.7% (active)
COC(=O)c1sc2ncccc2c1OCc1ccc(Cl)cc1Cl | 11.1%
Cc1nc(SCC(=O)c2ccccc2)c([N+](=O)[O-])[nH]1 | -2.62%
COc1ccc(NC(=O)Nc2ccc3nsnc3c2)cc1 | -5.25%
O=C(CSc1nnc(-c2cccs2)n1-c1ccccc1)N1CCN(C(=O)c2ccco2)CC1 | 37.9% (active)
CCOc1ccc(NC(=O)N(CCC(C)C)C(C)c2ccco2)cc1 (stereo not drawn) | 14.1%
CCOC(=O)C(=CNc1cccc(C)n1)C(=O)OCC | -2.27%
O=[N+]([O-])c1cccc(-c2nnc3c4ccccc4c4ccccc4n23)c1 | 6.93%
O=C(Nc1ccc(Cl)cc1)c1ccsn1 | 25.9%
O=C(c1cccs1)N1CCCC(c2nc(-c3ccc(F)cc3)no2)C1 (stereo not drawn) | 43.9% (active)
O=C1CN(c2nc(-c3ccccc3)c3cc(Br)ccc3n2)c2ccccc2N1 | 6.52%
CCc1ccccc1N(CC(=O)N1CCN(c2ccccc2F)CC1)S(C)(=O)=O | 3.45%
O=C(Nc1ccc2c(c1)OCCO2)c1ccncc1 | 31.6% (active)
O=C(NCCc1ccccc1)/C(=C\c1ccc([N+](=O)[O-])cc1)NC(=O)c1ccccc1 | 3.12%
O=C(CNC(=O)c1cc2c(s1)CCC2)Nc1ccccc1Br | -4.14%
COCCCNC(=O)C1CC(=O)N(CCc2ccccc2)C1 (stereo not drawn) | 5.92%
Cc1nn(C)cc1/C=C1\CCC/C(=C\c2cn(C)nc2C)C1=O | 12.9%
CCOC(=O)N1CCN(Cc2nc(N)nc(Nc3ccc(C)cc3)n2)CC1 | -1.25%
COc1ccccc1N1CCN(C(=O)c2ccc(S(=O)(=O)N3CCCCC3)cc2)CC1 | -0.79%
N=c1ccn(CC(=O)NC(N)=O)c2ccccc12 | 12.8%

Structure (SMILES) | inhibition
CCCCCCC(=O)Nc1nc(C)c(-c2csc(Nc3cccc(OC)c3)n2)s1 | 3.51%
Cc1c(NC(=O)c2cc(-c3ccc(Cl)s3)nc3ccccc23)c(=O)n(-c2ccccc2)n1C | 44.6% (active)
Cc1ccccc1OC/C(O)=C(\C#N)c1nc2ccccc2[nH]1 | 48.1% (active)
CCC1(C)Cc2c(sc3nnn(CC(=O)Nc4ccc(Cl)cc4)c(=O)c23)CO1 (stereo not drawn) | 6.74%
CC(C)NC(=O)C(=O)N/N=C/c1ccco1 | 4.76%
O=S(=O)(N/N=C\c1cccn1-c1ccccc1)c1ccc2ccccc2c1 | 16.6%
Cc1ccc(CNC(=O)COc2ccc(S(=O)(=O)NC(C)C)cc2)cc1 | 36.6% (active)
Cc1ccc2c(c1)N(C(=O)CCC(=O)N1CCc3ccccc3C1)CCO2 | 36.4% (active)
O=C1CC(C(F)(F)C(F)(F)C(F)(F)C(F)(F)F)=Nc2ccccc2N1 | 16.7%
Cc1ccc(C(=O)N2CCCCCC2)cc1Br | 16.6%
CC(=O)Nc1cc(C(=O)O)ccc1S(=O)(=O)c1ccc(Cl)cc1 | 8.39%
Cc1ccc(-n2c(C)cc(/C=C(\C#N)C(=O)NCC3CCCO3)c2C)cc1 (stereo not drawn) | 10.8%
Cc1sc(NC(=O)C2C3CCC(O3)C2C(=O)O)c(C(=O)OC(C)C)c1-c1ccc(Cl)cc1 (stereo not drawn) | 16.9%
N#Cc1c(C(F)(F)F)cc(-c2ccccc2)nc1SCC(=O)N1CCOCC1 | -3.4%
CCc1nc2oc3ccccc3c(=O)c2c(=O)n1Cc1ccc(OC)cc1 | 11.8%
CN1CCN(c2ccc(NC(=O)COc3ccc(Cl)cc3Cl)cc2)CC1 | 5.47%
CCn1c(SCC(=O)Nc2nc3ccc(OC)cc3s2)nnc1-c1ccoc1C | 19.9%
NC(=O)C1CCN(C(=O)c2ccc(-c3ccccc3)cc2)CC1 | 6.88%
O=C(CN1CCN(S(=O)(=O)c2ccc(Cl)s2)CC1)NCc1ccc(Cl)cc1 | 15.8%
CN(C(=O)CC(NC(=O)c1ccccc1)(c1ccccc1)c1ccccc1)c1ccccc1 | 25.4%
CCOc1cccc(C(=O)Nc2cccnc2)c1 | -3.62%
CCC(c1nnnn1C1CCCC1)N(Cc1cccs1)Cc1cc2cccc(C)c2[nH]c1=O (stereo not drawn) | 38.6% (active)
COc1cccc(-c2nnc(SCCOc3ccc4c(C)cc(=O)oc4c3)o2)c1 | 7.69%
CCOC(=O)c1nc(N)sc1C(=O)OCC | -8.73%

Structure (SMILES) | inhibition
O=C(COc1ccc(Cl)cc1)NCCSc1ccccc1 | 25.3%
COc1ccc(-c2cc(C(=O)n3cnc4ccccc43)c3ccccc3n2)cc1 | 15.1%
Cn1cc(S(=O)(=O)N2CCN(c3ccc(F)cc3)CC2)c(=O)n(C)c1=O | 3.87%
COc1cccc(CNCCc2c[nH]c3ccccc23)c1OCc1ccccc1F | 15.9%
CC(C)C(C)NC(=O)COc1ncnc2ccccc12 (stereo not drawn) | 27.4%
COc1ccccc1C1C2=C(COC2=O)Nc2cc3c(cc21)OCO3 (stereo not drawn) | 6.27%
Cc1cccc(C)c1NC(=O)CCS(=O)(=O)c1cccc2nsnc12 | 9.17%
CC(C)C(=O)OCC(=O)Nc1ccc2c(c1)CCC2 | 3.52%
C=CCn1c(SCCOc2ccc(OC)cc2)nnc1C(NC(=O)c1ccc(OC)cc1)C(C)C (stereo not drawn) | 10.1%
O=C(c1ccco1)N1CCN(C(=O)C2c3ccccc3Oc3ccccc32)CC1 | 0.85%
Cc1ccc2c(c1)c1ncn(CCC3=CCCCC3)c(=O)c1n2C | 21.9%
CSCCC(NS(=O)(=O)c1ccc2c(c1)oc(=O)n2C)C(=O)NC1CCCc2ccccc21 (stereo not drawn) | -5.76%
O=C(O)CSCNC(=O)CC12CC3CC(CC(C3)C1)C2 | 0.28%
CN(CC#CCC(c1ccccc1)c1ccccc1)C(C)(C)C | 15.3%
Cc1ccc(Cn2c(C)nc3c(c2=O)c2nc4ccccc4nc2n3Cc2ccco2)cc1 | 20.3%
Cc1cc(C)n(-c2c(F)c(F)c(COC(=O)c3ccccc3)c(F)c2F)n1 | 25.1%
O=C(NNC(=O)c1cccnc1)Nc1ccccc1 | 8.65%
Cc1ccc(NC(=O)N2CCC(C(=O)NCc3ccc(F)cc3)CC2)cc1 | 1.66%
COc1ccccc1N(C)S(=O)(=O)c1ccc(C(=O)N2CCC(C(N)=O)CC2)cc1 | 1.96%
N/C(=N\OC(=O)Nc1ccc(Cl)c(Cl)c1)c1ncc(C(F)(F)F)cc1Cl | 13.3%
CCC(C)NC(=O)c1c(N)n(/N=C/c2cccs2)c2nc3ccccc3nc12 (stereo not drawn) | -2.86%
Cc1noc(C)c1C(=O)N(CC(=O)NC1CCCC1)Cc1ccccc1F | 2.95%
COc1ccc(-c2csc(N3CCN(Cc4ccc5c(c4)OCO5)CC3)n2)cc1 | -2.01%
COc1cccc(OCC(O)CN2CCN(CCO)CC2)c1 (stereo not drawn) | -4.45%

Structure (SMILES) | inhibition
Cc1c(C#N)c(NC(=O)c2ccccc2)n(Cc2ccccc2)c1C | 8.33%
CCOC(=O)C1=C(CN2CCc3ccccc32)NC(=O)NC1c1ccc(Cl)cc1 (stereo not drawn) | 40.8% (active)
O=C(CN1C(=O)CC(c2ccccc2)=Nc2ccccc21)NC1CCCCC1 | 7.73%
Cn1cc(S(=O)(=O)N2CCC(Cc3ccccc3)CC2)c(=O)n(C)c1=O | 2.66%
Cc1cc(OC(=O)c2ccc(Cl)cc2)cc(=O)n1C | -4.12%
CCS(=O)(=O)n1nc(-c2ccc(OC)cc2)nc1SC | 9.73%
O=C(Nc1ccc(Br)c2cccnc12)c1ccc(Cn2cc([N+](=O)[O-])cn2)o1 | 30.3% (active)
CS(=O)(=O)N(CC(=O)Nc1ccc(F)cc1F)c1cccc([N+](=O)[O-])c1 | -6.14%
O=C(Nc1ccccc1)c1ccccc1NC(=O)C(F)(F)F | 10.5%
CCOc1ccc2[nH]c(=O)c(CN(Cc3nnnn3Cc3ccccc3)CC3CCCO3)cc2c1 (stereo not drawn) | 0.14%
CSc1ccc(C#N)cc1NC(=O)c1cccc(Cl)c1 | 15.8%
COc1cc(OC)c(C(=O)Nc2ccc(N(C)C)cc2)cc1OC | 27.7%
Cc1ccc(-c2noc(CSc3nnnn3-c3ccccc3)n2)cc1 | 48.9% (active)
O=c1c2ccccc2oc2nc3n(c(=O)c12)CCCS3 | 0.28%
Cc1c(C(=O)N2CC(C)OC(C)C2)sc2nc(-c3ccccc3)cn12 (stereo not drawn) | 7.66%
Clc1ccc(C2CC(c3cccs3)n3ncnc3N2)cc1Cl (stereo not drawn) | 43% (active)
COC(=O)c1[nH]c2ccccc2c1NC(=O)CN1CCCc2ccccc21 | 43.4% (active)
CCOc1ccc(N(CC(=O)NC2CCCCCC2)S(=O)(=O)c2c(C)[nH]c(=O)[nH]c2=O)cc1 | 5.91%
S=c1[nH]nc(-c2ccco2)n1/N=C/c1ccc(Br)s1 | 32.1% (active)
COc1ccc(OCC(=O)N2CCN(C(=O)COc3ccccc3)CC2)cc1 | -2.43%
O=C1NC(Nc2nc3ccccc3s2)(C(F)(F)F)C(=O)N1C1CCCCC1 (stereo not drawn) | 47.7% (active)
